Here are results for nine compounds from PubChem BioAssay (NCI).

The panel holds about 83,000 compounds, 20% with a hit somewhere; the sample as a whole holds those more often.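 Negative percent growth values reflect cell death: -40 means 40% of the cells present at the start died, and -100 means all died.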 Values without a mark were called inactive. Active and inactive are the calls of the source. The calls were made as follows: active = growth percent below 10; inactive = the rest.

Some test systems named below: SR leukemia; RPMI-8226 leukemia; OVCAR-8 ovarian; OVCAR-5 ovarian; OVCAR-4 ovarian; SK-OV-3 ovarian; OVCAR-3 ovarian; HS 578T breast; NCI/ADR-RES ovarian; T-47D breast; BT-549 breast; MDA-MB-435 melanoma; SW-620 colon; MCF7 breast; HCT-116 colon; HCC-2998 colon; KM12 colon.
What all share (assay): NCI-60 one-dose screen, 48 h (100 = growth as untreated, 0 = no growth, -100 = all killed)
Common to all, as to settings: 10 µM unless noted

Turning to `Cc1ccc(NC(=O)c2ccc(Nc3ncnc4c3cnn4-c3cccc(F)c3)cc2)cc1`, the growth in the assay on SR leukemia was 92.7%; in the assay on RPMI-8226 leukemia it was 90.2%; in the assay on OVCAR-8 ovarian, 97.6%; in the assay on OVCAR-5 ovarian it was 99.6%; with OVCAR-4 ovarian it was 98.9%; in the assay on SK-OV-3 ovarian, 109%. Also, the growth in the assay on OVCAR-3 ovarian is 106%; in the assay on HS 578T breast it was 96.6%; in the assay with NCI/ADR-RES ovarian, 98.8%; with T-47D breast, 92.6%; in the assay with BT-549 breast it was 99.7%; in the assay on MDA-MB-435 melanoma, 100%. Moreover, the growth in the assay on SW-620 colon was 101%; in the assay on MCF7 breast, 96.5%; in the assay on HCT-116 colon it was 101%; with HCC-2998 colon it was 107%; with KM12 colon, 102%.
As to `O=C(/C=C/c1ccc(Cl)cc1)c1ccc(-n2cc(CN3CCN(c4cc5c(cc4F)c(=O)c(C(=O)O)cn5C4CC4)CC3)nn2)cc1`, the growth with SR leukemia is 13.1%; in the assay on RPMI-8226 leukemia, 11.5%; in the assay with OVCAR-8 ovarian, 83.6%; in the assay on OVCAR-5 ovarian, 100%; in the assay on OVCAR-4 ovarian it was 94.4%; in the assay on SK-OV-3 ovarian, 84.6%. Moreover, the growth in the assay with OVCAR-3 ovarian is 90.5%; in the assay on HS 578T breast, 65.3%; in the assay with NCI/ADR-RES ovarian, 94.8%; in the assay on T-47D breast it was 93.4%; in the assay with BT-549 breast it was 90%; in the assay with MDA-MB-435 melanoma it was 82.2%. Moreover, the growth in the assay on SW-620 colon was 81.7%; with MCF7 breast, 51.2%; in the assay with HCT-116 colon, 2.68% (active); in the assay on HCC-2998 colon it was 90.7%; in the assay with KM12 colon, 86.4%.
Turning to `C=C1/C(=C\C=C2/CCC[C@]3(C)[C@@H]([C@H](C)CCCC(C)(C)O)CC[C@@H]23)C[C@@H](OC(=O)CBr)C[C@@H]1O`, the growth with SR leukemia is -47.3% (active); with RPMI-8226 leukemia, -50.7% (active); in the assay with OVCAR-8 ovarian, 57.3%; with OVCAR-5 ovarian, 84.1%; with OVCAR-4 ovarian it was 62.7%; in the assay on SK-OV-3 ovarian, 108%. For the same compound, the growth is -20.1% (active) with OVCAR-3 ovarian; 66.6% in the assay with HS 578T breast; 81.2% in the assay with NCI/ADR-RES ovarian; 81.7% in the assay on T-47D breast; -58.1% (active) in the assay with BT-549 breast; 90.4% in the assay with MDA-MB-435 melanoma. Besides, the growth in the assay on SW-620 colon was 70.7%; in the assay on HCT-116 colon, 80.9%; with HCC-2998 colon it was 107%; in the assay with KM12 colon, 57.9%.
On to `COCCn1cc(-c2nc(-c3cc4cccnc4n3C)cs2)c2cc(OC)ccc21`, for which the growth is 31% in the assay on SR leukemia; 41% with RPMI-8226 leukemia; 48.9% in the assay with OVCAR-8 ovarian; 37.5% in the assay with OVCAR-5 ovarian; 8.84% (active) with OVCAR-4 ovarian; 50% in the assay with SK-OV-3 ovarian. Moreover, the growth in the assay on OVCAR-3 ovarian is 6.53% (active); with HS 578T breast, 56.8%; in the assay on NCI/ADR-RES ovarian, 45.9%; with T-47D breast, -15.9% (active); in the assay on BT-549 breast it was 27%; with MDA-MB-435 melanoma, 89.6%. Further, the growth with SW-620 colon is 77.1%; in the assay with MCF7 breast, 2.86% (active); in the assay on HCT-116 colon it was 46.1%; in the assay with HCC-2998 colon, 39.6%; in the assay on KM12 colon, 6.09% (active).
In the case of `COc1cc(C(=O)n2nc(NCCCc3ccccc3)c3cc(N)ccc32)cc(OC)c1OC`, the growth is 52.3% in the assay with SR leukemia; 69.5% in the assay on RPMI-8226 leukemia; 82.8% with OVCAR-8 ovarian; 93.3% in the assay on OVCAR-5 ovarian; 105% in the assay with OVCAR-4 ovarian; 104% with SK-OV-3 ovarian. Moreover, the growth is 101% in the assay with OVCAR-3 ovarian; 111% in the assay with HS 578T breast; 68.4% with NCI/ADR-RES ovarian; 66% in the assay on T-47D breast; 97.1% in the assay with BT-549 breast; 99% in the assay on MDA-MB-435 melanoma. The growth was 112% in the assay on SW-620 colon; 89.3% with MCF7 breast; 90.1% with HCT-116 colon; 105% with HCC-2998 colon; 88.5% in the assay on KM12 colon.
For the compound `O=C(Nc1ncc(Cc2ccc(Cl)cc2)s1)C1=NCCCCN1`, the growth in the assay on SR leukemia was 106%; in the assay with RPMI-8226 leukemia, 97%; with OVCAR-8 ovarian, 106%; with OVCAR-5 ovarian it was 105%; with OVCAR-4 ovarian, 105%; in the assay with SK-OV-3 ovarian it was 106%. For the same compound, the growth in the assay on OVCAR-3 ovarian was 110%; with HS 578T breast it was 109%; in the assay with NCI/ADR-RES ovarian it was 106%; in the assay on T-47D breast, 92.5%; in the assay with BT-549 breast it was 104%; with MDA-MB-435 melanoma, 101%. In addition, the growth is 103% in the assay with SW-620 colon; 89.1% in the assay on MCF7 breast; 100% in the assay on HCT-116 colon; 118% with HCC-2998 colon; 103% with KM12 colon.
`COC(=O)[C@@H](Cc1c[nH]c2ccccc12)NC[C@@H](O)CN1C(=O)/C(=C\c2cc(OC)c(OC)c(OC)c2)c2ccccc21`: the growth in the assay with SR leukemia is 12.2%; in the assay with RPMI-8226 leukemia it was 6.06% (active); with OVCAR-8 ovarian, 59.3%; in the assay with OVCAR-5 ovarian, 105%; in the assay with OVCAR-4 ovarian, 63.1%; in the assay on SK-OV-3 ovarian, 98.6%. The growth in the assay on OVCAR-3 ovarian was 65.3%; in the assay on HS 578T breast it was 76%; in the assay on NCI/ADR-RES ovarian, 78.6%; in the assay with T-47D breast, 54.5%; in the assay on MDA-MB-435 melanoma, 56.1%; in the assay on SW-620 colon, 77.3%. The growth in the assay with MCF7 breast is 34.2%; with HCT-116 colon, 66%; in the assay with HCC-2998 colon, 75.2%; with KM12 colon, 60.4%.
Take `CN1CCN(c2ccc(Nc3ncc4[nH]c(=O)n(Cc5ccccc5N)c4n3)cc2)CC1`: the growth was 91% in the assay with SR leukemia; 105% in the assay on RPMI-8226 leukemia; 98.4% with OVCAR-8 ovarian; 79.1% in the assay on OVCAR-5 ovarian; 93.6% with OVCAR-4 ovarian; 81.3% with SK-OV-3 ovarian. Moreover, the growth in the assay with OVCAR-3 ovarian is 102%; in the assay on HS 578T breast, 69.8%; in the assay with NCI/ADR-RES ovarian, 102%; with T-47D breast it was 75.3%; in the assay with MDA-MB-435 melanoma it was 104%; with SW-620 colon, 95.3%. In addition, the growth in the assay with MCF7 breast is 87.8%; in the assay on HCT-116 colon it was 91.5%; with HCC-2998 colon, 96.4%; in the assay on KM12 colon, 101%.
On to `Cc1c(CC(=O)Nc2ccccc2)nnn1-c1ccccc1`, for which the growth was 103% in the assay on SR leukemia; 103% in the assay with RPMI-8226 leukemia; 105% with OVCAR-8 ovarian; 108% in the assay with OVCAR-5 ovarian; 115% in the assay with OVCAR-4 ovarian; 110% in the assay on SK-OV-3 ovarian. The growth in the assay on OVCAR-3 ovarian was 115%; in the assay on HS 578T breast it was 102%; with NCI/ADR-RES ovarian it was 99.5%; in the assay on T-47D breast, 101%; in the assay with BT-549 breast, 112%; with MDA-MB-435 melanoma, 115%. Moreover, the growth was 110% with SW-620 colon; 99.6% in the assay with MCF7 breast; 106% in the assay on HCT-116 colon; 102% in the assay with HCC-2998 colon; 108% in the assay on KM12 colon.
